The source of these data is PubChem BioAssay AID1224897 (Sanford-Burnham Center for Chemical Genomics, 2016).

The list shows a part of the results. Calls of active or inactive are those of the source. No rule for the calls is given here.

Sequence of Hepatocyte nuclear factor 4-alpha (Homo sapiens) (P41235 whole entry, looked up): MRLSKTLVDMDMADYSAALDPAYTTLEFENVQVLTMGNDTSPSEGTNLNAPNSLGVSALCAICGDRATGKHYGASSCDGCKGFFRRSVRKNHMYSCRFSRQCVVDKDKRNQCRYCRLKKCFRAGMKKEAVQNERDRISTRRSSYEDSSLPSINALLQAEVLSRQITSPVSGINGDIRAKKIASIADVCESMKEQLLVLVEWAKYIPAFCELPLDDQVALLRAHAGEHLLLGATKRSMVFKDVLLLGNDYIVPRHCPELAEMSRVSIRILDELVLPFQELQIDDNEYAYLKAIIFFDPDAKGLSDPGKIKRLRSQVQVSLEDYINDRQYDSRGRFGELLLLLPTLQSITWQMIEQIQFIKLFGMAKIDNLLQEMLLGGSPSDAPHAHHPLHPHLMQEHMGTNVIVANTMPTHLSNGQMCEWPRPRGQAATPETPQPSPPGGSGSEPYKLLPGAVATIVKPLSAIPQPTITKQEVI

This assay has as its target Hepatocyte nuclear factor 4-alpha (Homo sapiens) (UniProt P41235). Nature of the assay: change in HNF4A binding to DNA, retest, confirmation, biochemical, fluorescence polarization, FITC-DNA (AID 1224897). Conditions: 1 h, at 12.5 µM, hits give high values.
For `Fc1cccc(Cc2c(-c3cccc(Cl)c3)nc3ccc(Br)cn23)c1`, the activity change is 51% (active). Next, `C/C(=N/Nc1nc(-c2ccccc2)c(CC(=O)O)s1)c1ccccc1`: 57.6% (active); `O=C1/C(=C/c2coc3ccc(O)cc3c2=O)SC(=S)N1c1ccccc1`: 57% (active). In the case of `COc1ccc(-c2nc3cc(C)ccn3c2NC2CCCCC2)cc1SC1CCCCC1`, the activity change was 37.6% (active).

On to `Cn1c2ccccc2c2cc(/C=C(\NC(=O)c3ccccc3)C(=O)NCC(=O)O)ccc21`, for which the activity change was 45.6% (active).

Take `Cc1cccc(COc2ccccc2/C=N/Nc2ccc([N+](=O)[O-])cc2)c1`: the activity change is 56.9% (active).

As to `Cn1cccc1/C=C1\SC(=S)N(NC(=O)c2ccc(Cl)cc2)C1=O`, the activity change is 72.5% (active). For `C#CCOCCOCCOCCNc1nc(N2CCN(C(=O)C([C@@H](C)O)n3cc([C@@H](N)CCCCN)nn3)CC2)nc(N2CCN(C(=O)[C@H](CCCCN)n3cc(CN)nn3)CC2)n1` (some centres undefined) the value was 108% (active); for `CCC(C)N1C(=O)S/C(=C/c2ccc(Sc3nc4ccccc4[nH]3)o2)C1=O` (centres undefined), 76.4% (active).
